Measured values: the supplement of paper PMC10849652
Targets with a hit are over-represented here; the source holds about 8,800 in all. About 0.5% of all pairs of compound and target were hits. A number with no mark means an inactive call.

Assays:
Assay in all cases: log2 fold change, soluble protein after heating vs DMSO (PISA); higher = thermal stabilisation; K562 lysate, 10 uM; active = over 0.2 and 3.5 SD of the protein, either way, in both replicates (recomputed)
[1] = compound: NCC(=O)Nc1ccc(-n2nc(C(F)(F)F)cc2-c2ccc3c(ccc4ccccc43)c2)cc1
In short: (§1)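 The values are log-two fold changes in thermal stability compared with solvent controls and come from duplicates. They were obtained by TMTpro 16plex LC-MS/MS, with channel sums equalised, on the supernatant after 21,000xg for 90 min. That supernatant came from crude K562 extract at 1 mg/mL protein treated with 10 μM compound for 30 min, heated for 3 min across 48°C-58°C, pooled and brought to 0.5% NP-40 at 4°C.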

[2] = compound: O=C(CCCCCCC(=O)Nc1ccccc1)NO [vorinostat]
In short: as §1

[3] = compound: O=C(O)c1ccc2c(c1)nc(Nc1cccc(Cl)c1)c1ccncc12 [silmitasertib]
In short: as §1

[4] = compound: O=C1NC(=O)C(c2cnc3ccccn23)=C1c1cn2c3c(cc(F)cc13)CN(C(=O)N1CCCCC1)CC2
In short: as §1

[5] = compound: c1cn2cc(-c3ccc4cn[nH]c4c3)nc(Nc3ccc(N4CCOCC4)cc3)c2n1 [entospletinib]
In short: as §1

Chain of UniProt Q15366 (Q15366 whole entry, looked up): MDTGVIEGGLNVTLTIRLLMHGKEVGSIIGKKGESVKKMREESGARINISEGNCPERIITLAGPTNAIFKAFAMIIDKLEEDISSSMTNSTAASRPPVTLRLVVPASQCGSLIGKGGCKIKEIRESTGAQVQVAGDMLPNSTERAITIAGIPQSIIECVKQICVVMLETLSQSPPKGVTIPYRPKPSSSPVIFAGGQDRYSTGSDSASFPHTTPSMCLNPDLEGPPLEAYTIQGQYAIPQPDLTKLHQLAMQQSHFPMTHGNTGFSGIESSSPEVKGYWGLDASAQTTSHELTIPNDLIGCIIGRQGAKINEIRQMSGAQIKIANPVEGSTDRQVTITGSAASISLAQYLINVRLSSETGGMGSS
Chain of UniProt O75569 (O75569 whole entry, looked up): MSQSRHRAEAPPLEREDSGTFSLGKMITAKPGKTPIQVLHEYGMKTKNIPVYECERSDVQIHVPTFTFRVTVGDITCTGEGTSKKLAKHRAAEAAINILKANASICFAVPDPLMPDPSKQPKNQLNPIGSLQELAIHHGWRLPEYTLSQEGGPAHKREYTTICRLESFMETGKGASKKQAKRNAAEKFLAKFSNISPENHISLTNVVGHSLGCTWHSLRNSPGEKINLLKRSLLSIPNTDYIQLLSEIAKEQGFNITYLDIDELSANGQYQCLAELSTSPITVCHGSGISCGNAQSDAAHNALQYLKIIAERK
Chain of UniProt Q96CD2 (Q96CD2 whole entry, looked up): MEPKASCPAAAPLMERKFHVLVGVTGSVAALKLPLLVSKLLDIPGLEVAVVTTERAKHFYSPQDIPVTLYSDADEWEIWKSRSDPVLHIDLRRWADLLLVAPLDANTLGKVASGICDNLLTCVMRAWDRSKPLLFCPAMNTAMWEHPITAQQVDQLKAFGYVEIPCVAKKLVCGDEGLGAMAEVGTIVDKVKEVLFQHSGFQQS
Chain of UniProt Q8TCD6 (Q8TCD6 whole entry, looked up): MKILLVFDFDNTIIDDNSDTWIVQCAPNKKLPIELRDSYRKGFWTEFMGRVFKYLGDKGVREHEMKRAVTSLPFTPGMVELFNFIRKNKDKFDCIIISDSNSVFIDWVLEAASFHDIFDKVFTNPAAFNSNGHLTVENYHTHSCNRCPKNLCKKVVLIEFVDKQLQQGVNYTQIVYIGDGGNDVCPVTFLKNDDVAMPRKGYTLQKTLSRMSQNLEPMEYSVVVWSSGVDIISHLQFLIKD
Chain of UniProt O94806 (O94806 whole entry, looked up): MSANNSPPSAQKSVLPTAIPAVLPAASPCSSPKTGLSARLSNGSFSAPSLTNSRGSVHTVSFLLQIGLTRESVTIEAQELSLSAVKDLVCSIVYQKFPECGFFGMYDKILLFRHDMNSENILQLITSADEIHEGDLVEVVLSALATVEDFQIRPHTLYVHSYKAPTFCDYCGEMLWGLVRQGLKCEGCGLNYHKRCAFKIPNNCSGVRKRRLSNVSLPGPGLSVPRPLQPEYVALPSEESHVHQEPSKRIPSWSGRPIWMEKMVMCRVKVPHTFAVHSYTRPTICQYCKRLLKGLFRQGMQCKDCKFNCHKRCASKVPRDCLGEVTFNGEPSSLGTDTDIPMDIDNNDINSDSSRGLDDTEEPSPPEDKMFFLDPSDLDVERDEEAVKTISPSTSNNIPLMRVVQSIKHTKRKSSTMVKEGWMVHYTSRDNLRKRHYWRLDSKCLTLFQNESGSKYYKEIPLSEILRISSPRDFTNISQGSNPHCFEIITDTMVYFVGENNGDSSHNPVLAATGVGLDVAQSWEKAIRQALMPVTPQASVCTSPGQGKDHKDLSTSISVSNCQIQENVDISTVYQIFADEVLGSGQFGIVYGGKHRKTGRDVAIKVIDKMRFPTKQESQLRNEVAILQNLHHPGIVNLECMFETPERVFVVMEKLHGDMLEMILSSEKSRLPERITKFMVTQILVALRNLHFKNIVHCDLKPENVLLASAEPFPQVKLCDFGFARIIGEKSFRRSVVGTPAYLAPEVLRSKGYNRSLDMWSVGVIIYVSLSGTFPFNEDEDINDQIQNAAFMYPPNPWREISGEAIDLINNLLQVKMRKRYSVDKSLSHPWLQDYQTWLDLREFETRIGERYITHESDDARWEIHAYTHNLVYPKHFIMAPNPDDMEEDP
Chain of UniProt P27986 (P27986 whole entry, looked up): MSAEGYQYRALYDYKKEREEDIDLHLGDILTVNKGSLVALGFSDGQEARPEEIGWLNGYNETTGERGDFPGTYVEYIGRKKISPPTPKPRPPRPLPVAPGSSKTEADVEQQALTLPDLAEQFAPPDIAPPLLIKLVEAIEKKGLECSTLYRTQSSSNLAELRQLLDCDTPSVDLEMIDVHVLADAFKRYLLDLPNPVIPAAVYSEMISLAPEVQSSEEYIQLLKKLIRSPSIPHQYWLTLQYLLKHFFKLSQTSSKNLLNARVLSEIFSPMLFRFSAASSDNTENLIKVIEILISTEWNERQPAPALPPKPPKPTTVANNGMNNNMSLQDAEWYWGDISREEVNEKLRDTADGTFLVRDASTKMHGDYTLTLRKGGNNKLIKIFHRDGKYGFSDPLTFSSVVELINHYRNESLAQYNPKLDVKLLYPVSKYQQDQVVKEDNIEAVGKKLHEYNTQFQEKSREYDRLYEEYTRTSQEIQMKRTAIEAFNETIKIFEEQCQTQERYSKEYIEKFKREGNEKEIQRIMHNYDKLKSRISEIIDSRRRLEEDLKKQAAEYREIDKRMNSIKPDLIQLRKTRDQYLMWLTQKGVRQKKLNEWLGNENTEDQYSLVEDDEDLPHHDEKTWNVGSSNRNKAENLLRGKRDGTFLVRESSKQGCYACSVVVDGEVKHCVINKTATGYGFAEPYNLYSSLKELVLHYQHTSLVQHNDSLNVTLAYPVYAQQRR
Chain of UniProt O75334 (O75334 whole entry, looked up): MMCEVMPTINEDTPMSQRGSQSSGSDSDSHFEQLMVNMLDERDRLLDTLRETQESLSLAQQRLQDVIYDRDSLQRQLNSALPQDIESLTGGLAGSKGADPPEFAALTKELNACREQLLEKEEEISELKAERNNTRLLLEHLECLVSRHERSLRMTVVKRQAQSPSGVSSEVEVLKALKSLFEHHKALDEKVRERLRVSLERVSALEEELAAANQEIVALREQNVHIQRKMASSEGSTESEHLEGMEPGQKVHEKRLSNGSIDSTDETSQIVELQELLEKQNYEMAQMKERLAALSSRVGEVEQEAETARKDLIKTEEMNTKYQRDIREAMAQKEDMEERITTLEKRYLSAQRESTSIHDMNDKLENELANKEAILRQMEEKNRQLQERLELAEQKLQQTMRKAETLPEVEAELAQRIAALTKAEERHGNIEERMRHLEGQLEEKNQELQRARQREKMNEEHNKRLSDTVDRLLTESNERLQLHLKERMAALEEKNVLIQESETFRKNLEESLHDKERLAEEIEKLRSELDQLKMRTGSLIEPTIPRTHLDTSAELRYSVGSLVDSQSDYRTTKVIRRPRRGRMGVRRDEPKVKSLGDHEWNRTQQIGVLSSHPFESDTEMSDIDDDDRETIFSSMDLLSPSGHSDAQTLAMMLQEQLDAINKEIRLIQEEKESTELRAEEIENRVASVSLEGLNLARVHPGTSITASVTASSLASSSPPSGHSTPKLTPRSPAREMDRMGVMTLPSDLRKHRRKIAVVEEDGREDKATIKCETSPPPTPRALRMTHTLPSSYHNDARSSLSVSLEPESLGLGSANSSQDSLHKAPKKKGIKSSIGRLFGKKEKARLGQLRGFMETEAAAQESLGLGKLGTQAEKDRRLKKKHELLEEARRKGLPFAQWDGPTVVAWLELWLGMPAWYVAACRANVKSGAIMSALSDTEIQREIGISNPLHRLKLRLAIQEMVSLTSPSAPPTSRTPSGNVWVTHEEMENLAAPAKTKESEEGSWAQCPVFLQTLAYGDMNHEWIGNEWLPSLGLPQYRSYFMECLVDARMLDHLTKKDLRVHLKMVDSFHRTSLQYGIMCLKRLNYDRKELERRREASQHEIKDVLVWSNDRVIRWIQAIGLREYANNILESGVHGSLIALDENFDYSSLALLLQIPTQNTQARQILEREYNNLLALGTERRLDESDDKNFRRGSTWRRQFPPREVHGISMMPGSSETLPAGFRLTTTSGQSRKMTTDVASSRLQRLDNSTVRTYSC
Chain of UniProt Q9NXJ5 (Q9NXJ5 whole entry, looked up): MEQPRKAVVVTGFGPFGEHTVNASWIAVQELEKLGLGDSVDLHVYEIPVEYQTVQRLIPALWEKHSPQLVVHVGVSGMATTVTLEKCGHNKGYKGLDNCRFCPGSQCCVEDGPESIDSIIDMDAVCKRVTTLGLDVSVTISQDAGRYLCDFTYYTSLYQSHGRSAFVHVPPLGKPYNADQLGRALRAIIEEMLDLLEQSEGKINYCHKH

Row | Target | log2 fold change [1] | log2 fold change [2] | log2 fold change [3] | log2 fold change [4] | log2 fold change [5]
1 | PDIA4 (UniProt P13667) | 0.001 | 0.119 | -0.011 | 0.021 | 0.004
2 | PIP4K2B (UniProt P78356) | 0.005 | 0.074 | 0.221 | 0.073 | -0.013
3 | PKN1 isoform 2 (UniProt Q16512) | 0.002 | -0.131 | -0.012 | -0.138 | -0.009
4 | PKP3 isoform 2 (UniProt Q9Y446) | -0.021 | -0.286 (active) | -0.043 | -0.063 | 0.002
5 | POLR2M (UniProt Q6EEV4) | 0.146 | -0.019 | -0.069 | 0.06 | -0.022
6 | POGK (UniProt Q9P215) | 0.018 | -0.173 | 0.002 | -0.083 | 0.3
7 | PRKCA (UniProt P17252) | -0.045 | -0.14 | 0.044 | 0.087 | 0.018
8 | PXMP4 (UniProt Q9Y6I8) | 0.038 | 0.295 | 0.134 | 0.021 | -0.004
9 | PGGT1B (UniProt P53609) | -0.038 | 0.08 | 0.109 | -0.029 | -0.054
10 | PCBP2 isoform 3 (UniProt Q15366) | -0.071 | -0.252 (active) | 0.042 | -0.035 | 0.01
11 | POLR2B (UniProt P30876) | 0.03 | -0.344 (active) | 0.034 | 0.024 | -0.008
12 | PPP2R5B (UniProt Q15173) | 0.077 | -0.075 | -0.007 | -0.065 | 0.028
13 | PRKCSH isoform 2 (UniProt P14314) | -0.046 | 0.126 | -0.057 | -0.019 | 0.037
14 | POLD3 (UniProt Q15054) | 0.045 | -0.335 (active) | -0.02 | -0.03 | 0.011
15 | PTS (UniProt Q03393) | 0.053 | 0.006 | 0.009 | -0.151 | 0.032
16 | PHACTR4 isoform 2 (UniProt Q8IZ21) | 0.025 | 0.014 | 0.01 | 0.009 | -0.024
17 | PPP2CA (UniProt P67775) | -0.079 | 0.076 | -0.021 | -0.004 | 0
18 | PRKRA (UniProt O75569) | 0.023 | -0.773 (active) | -0.022 | 0.024 | 0.041
19 | PDCD6IP isoform 2 (UniProt Q8WUM4) | -0.001 | -0.473 (active) | 0.019 | -0.006 | 0.018
20 | PIK3C3 (UniProt Q8NEB9) | -0.04 | -0.066 | 0.037 | 0.019 | -0.014
21 | PPIL2 (UniProt Q13356) | 0.015 | -0.32 (active) | 0.019 | -0.009 | 0.014
22 | PRC1 (UniProt O43663) | 0.012 | -0.387 (active) | 0.046 | -0.02 | 0.023
23 | PEF1 (UniProt Q9UBV8) | -0.186 | 0.467 (active) | -0.005 | -0.008 | -0.009
24 | PDXK (UniProt O00764) | -0.005 | 0.073 | -0.008 | 0.026 | -0.009
25 | PDCD6IP (UniProt Q8WUM4) | 0.065 | -0.332 (active) | -0.005 | 0.009 | -0.009
26 | PTP4A1 (UniProt Q93096) | 0.019 | -0.292 (active) | -0.003 | 0.014 | -0.009
27 | PLEKHA5 isoform 6 (UniProt Q9HAU0) | -0.029 | -0.305 (active) | -0.003 | -0.016 | 0.022

Row | Target | log2 fold change [1] | log2 fold change [2] | log2 fold change [3] | log2 fold change [4] | log2 fold change [5]
28 | PRKAR2B (UniProt P31323) | 0.014 | -0.093 | 0.009 | 0.025 | -0.055
29 | PTPN6 isoform 4 (UniProt P29350) | -0.001 | -0.039 | 0.078 | 0.006 | 0.107
30 | PIKFYVE (UniProt Q9Y2I7) | 0.031 | -0.476 (active) | 0.03 | -0.026 | -0.014
31 | PIP4K2A (UniProt P48426) | 0.027 | 0.024 | 0.225 | 0.007 | -0.029
32 | PHOSPHO2 (UniProt Q8TCD6) | -0.051 | 0.181 | -0.002 | 0.001 | -0.116
33 | PIK3CG (UniProt P48736) | -0.111 | -0.037 | 0.04 | -0.027 | -0.073
34 | PPCDC (UniProt Q96CD2) | 0.001 | -0.002 | 0.071 | -0.015 | 0.002
35 | PRKCSH (UniProt P14314) | 0.002 | 0.141 | -0.015 | -0.001 | 0.001
36 | PIK3R1 (UniProt P27986) | -0.035 | -0.206 | 0.213 | 0.022 | 0.03
37 | PSTPIP2 (UniProt Q9H939) | 0.046 | -0.312 (active) | 0.04 | 0.017 | -0.005
38 | PPFIA2 (UniProt O75334) | 0.05 | -0.053 | -0.074 | 0.069 | -0.036
39 | PPP1R12B isoform 6 (UniProt O60237) | 0.168 | -0.063 | 0.091 | -0.005 | -0.052
40 | POLR2F (UniProt P61218) | -0.019 | 0.171 | 0.008 | 0.027 | -0.086
41 | PFKFB2 (UniProt O60825) | -0.007 | -0.39 (active) | 0.033 | 0.026 | 0.018
42 | PRKD3 (UniProt O94806) | -0.116 | -0.182 | 0.224 | 0.076 | 0.013
43 | PCIF1 (UniProt Q9H4Z3) | -0.018 | -0.011 | 0.112 | 0.036 | 0.085
44 | PTPN1 (UniProt P18031) | -0.005 | -0.29 (active) | 0.04 | 0.012 | 0.048
45 | PIP4K2C (UniProt Q8TBX8) | 0.021 | -0.07 | 0.425 (active) | 0.063 | 0.004
46 | PYCR2 (UniProt Q96C36) | 0.002 | 0.1 | -0.008 | 0.015 | 0
47 | PCBP3 (UniProt P57721) | 0.016 | -0.371 (active) | 0.001 | -0.001 | 0.016
48 | PDAP1 (UniProt Q13442) | 0.014 | 0.118 | 0.005 | -0.004 | -0.027
49 | PGPEP1 (UniProt Q9NXJ5) | 0 | -0.526 (active) | 0.009 | 0.012 | -0.049
50 | PTPN23 (UniProt Q9H3S7) | -0.011 | -0.266 (active) | -0.007 | 0 | 0.009
51 | PFKFB4 (UniProt Q16877) | 0.007 | -0.369 (active) | 0 | -0.031 | 0.051
52 | PPP1R8 (UniProt Q12972) | 0.02 | 0.04 | -0.009 | -0.017 | 0.025
53 | PI4KB (UniProt Q9UBF8) | -0.085 | -0.132 | 0.151 | -0.044 | 0.184
